Experimental data from PubChem BioAssay (Tox21).
Records with an inconclusive call do not appear. The source made the active and inactive calls. Unless noted, calls come from the whole dose curve; as a rule, active = well fitted curve in the direction sought with a large enough effect in the repeat runs; inconclusive = weak or mixed curves; inactive = no such curve, though single readings can be large; an effect the other way counts as inactive or inconclusive.

Legend:
[1] = qHTS assay for small molecule agonists of the p53 signaling pathway (AID 651631; calls by dose curve; note: nearly all actives have a fitted effect of over 15% in size)
How it was run: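 Readout was fluorescence from the LiveBLAzer FRET substrate, applied for 2 h at room temperature after 16 h compound exposure at 37 °C. Cells were the p53RE-bla HCT-116 line, with beta-lactamase driven by p53 response elements.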

[2] = qHTS assay for small molecules that induce genotoxicity in human embryonic kidney cells expressing luciferase-tagged ATAD5 (AID 651632); note: nearly all actives have a fitted effect of over 15% in size
How it was run: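 DMSO vehicle served as the control. HEK293T reporter cells, 16 hr at 37C, then 30 min Amplite at room temperature; ATAD5 induction is measured as luciferase activity.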

[3] = qHTS assay for small molecule agonists of the p53 signaling pathway - cell viability (AID 651633; calls by dose curve; note: series mostly up to about 83 µM; nearly all actives have a fitted effect of over 30% in size)
How it was run: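 Viability counter-read: CellTiter-Glo luminescence (30 min, room temperature) in the same p53RE-bla plates. These plates had been exposed to compounds for 16 h at 37 C.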

[4] = qHTS assay for small molecules that induce genotoxicity in human embryonic kidney cells expressing luciferase-tagged ATAD5 - cell viability (AID 651634; calls by dose curve; note: nearly all actives have a fitted effect of over 25% in size)
How it was run: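 Here HEK293T cells with the ATAD5 luciferase reporter are incubated with test compounds for 15.5 hr, and cytotoxicity is then gauged by measuring protease activity in live cells using fluorescence.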

[5] = qHTS assay for small molecule disruptors of the mitochondrial membrane potential - cell viability (AID 720634; calls by dose curve;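 note: human HepG2 liver cancer cells; series mostly up to about 83 µM; nearly all actives have a fitted effect of over 20% in size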)
How it was run: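 Viability of HepG2 cells is scored from ATP content by luminescence; cells are exposed to compound for 1 hr at 37 C and 5% CO2, then dosed with m-MPI dye before the CellTiter-Glo reagent.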

[6] = qHTS assay to test for compound auto fluorescence at 590 nm (red) in HepG2 cells (AID 720674)
How it was run: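 1 hr compound incubation on HepG2 cells, 37 C, 5% CO2; plate read ex 540 nm / em 590 nm; intensities reported as Rose Bengal sodium equivalents.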

[7] = qHTS assay to test for compound auto fluorescence at 535 nm (green) in HepG2 cells (AID 720675)
[8] = qHTS assay to test for compound auto fluorescence at 460 nm (blue) in HEK293 cells (AID 720678)
How it was run: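 Auto fluorescence in the blue band was quantified as triamterene equivalency. HEK293 cells were seeded at 2,000/well, dosed after a 4-5 hr attachment, and kept overnight at 37C before the 405/460 nm reading.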

[9] = qHTS assay to test for compound auto fluorescence at 590 nm (red) in HEK293 cells (AID 720679)
How it was run: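 Autofluorescence equivalency to Rose Bengal sodium, 540/590nm, in HEK293 cells exposed overnight to 23 nL compound per well.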

[10] = qHTS assay to test for compound auto fluorescence at 535 nm (green) in HEK293 cells (AID 720680)
[11] = qHTS assay to test for compound auto fluorescence at 460 nm (blue) in HEK293 cell free culture (AID 720681)
How it was run: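 Blue fluorescence (Ex 405/Em 460 nm, triamterene-equivalent) was read immediately after pin transfer of compound or DMSO into medium (DMEM, 10% FBS) without cells.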

[12] = qHTS assay to test for compound auto fluorescence at 535 nm (green) in HEK293 cell free culture (AID 720682)
How it was run: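 Compounds were pin-transferred into cell-free DMEM with 10% FBS, and green fluorescence was read at excitation 485 nm and emission 535 nm. Intensities were expressed as fluorescein-equivalent values.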

[13] = qHTS assay to test for compound auto fluorescence at 590 nm (red) in HEK293 cell free culture (AID 720683)
How it was run: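 Red-channel autofluorescence of compounds in culture medium (DMEM, 10% FBS), no cells, measured at 540/590 nm. Rose Bengal sodium is the reference fluorophore for equivalence.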

[14] = qHTS assay to test for compound auto fluorescence at 590 nm (red) in HepG2 cell free culture (AID 720684)
How it was run: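 Cell-free; medium MEM + 10% FBS; compound or DMSO added by pintool; read Ex 540/Em 590 nm; Rose Bengal sodium as red reference fluorophore.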

[15] = qHTS assay to test for compound auto fluorescence at 460 nm (blue) in HepG2 cell free culture (AID 720685)
How it was run: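 Cell-free plates of MEM plus 10% FBS received 23 nL compound or DMSO vehicle; blue-channel (405/460 nm) intensity scored against triamterene as reference fluorophore.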

[16] = qHTS assay to test for compound auto fluorescence at 535 nm (green) in HepG2 cell free culture (AID 720686)
[17] = qHTS assay to test for compound auto fluorescence at 460 nm (blue) in HepG2 cells (AID 720687)
How it was run: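 Blue-channel autofluorescence (Ex/Em 405/460 nm, triamterene-equivalent) was measured after 1 hr compound exposure at 37 C, 5% CO2. Cells were HepG2, plated overnight at 37 C in MEM plus 10% FBS.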

[18] = biological target: Glucocorticoid receptor (Homo sapiens) (UniProt P04150); assay: qHTS assay to identify small molecule agonists of the glucocorticoid receptor (GR) signaling pathway (AID 720691; active = well fitted activation curve with a large enough effect in the signal ratio in the repeat runs, not every such curve was filed as active; the % refers to the signal ratio)
Glucocorticoid receptor (Homo sapiens), sequence (P04150 whole entry, looked up): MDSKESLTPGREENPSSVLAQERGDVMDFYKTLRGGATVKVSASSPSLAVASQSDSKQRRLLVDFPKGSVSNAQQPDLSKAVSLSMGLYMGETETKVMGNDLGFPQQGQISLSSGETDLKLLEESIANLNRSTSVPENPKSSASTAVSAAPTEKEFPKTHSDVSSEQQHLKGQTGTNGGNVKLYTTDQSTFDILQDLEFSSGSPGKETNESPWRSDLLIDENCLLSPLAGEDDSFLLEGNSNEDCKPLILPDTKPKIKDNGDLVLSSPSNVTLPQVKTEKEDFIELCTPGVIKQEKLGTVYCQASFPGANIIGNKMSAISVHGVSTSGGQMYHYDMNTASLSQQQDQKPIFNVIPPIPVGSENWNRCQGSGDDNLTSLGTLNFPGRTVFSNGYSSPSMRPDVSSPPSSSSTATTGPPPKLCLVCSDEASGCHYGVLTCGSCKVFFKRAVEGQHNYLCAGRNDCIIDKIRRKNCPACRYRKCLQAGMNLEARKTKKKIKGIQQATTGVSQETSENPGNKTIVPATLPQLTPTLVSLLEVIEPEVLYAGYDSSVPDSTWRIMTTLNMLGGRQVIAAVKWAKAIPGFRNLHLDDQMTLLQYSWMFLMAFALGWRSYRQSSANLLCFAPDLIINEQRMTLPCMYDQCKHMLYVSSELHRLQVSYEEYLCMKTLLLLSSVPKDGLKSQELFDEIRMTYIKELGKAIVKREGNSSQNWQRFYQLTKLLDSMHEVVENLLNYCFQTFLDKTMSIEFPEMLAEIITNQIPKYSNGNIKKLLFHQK
How it was run: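 Compounds in DMSO, alongside positive controls, were added to GR-bla HeLa reporter cells and incubated 18 h at 37 C; GRE-driven beta-lactamase was detected by fluorescence after 2 h with FRET substrate at room temperature.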

[19] = biological target: Glucocorticoid receptor (Homo sapiens) (UniProt P04150); assay: qHTS assay to identify small molecule antagonists of the glucocorticoid receptor (GR) signaling pathway (AID 720692; active = well fitted inhibition curve with a large enough effect in the signal ratio in the repeat runs, not every such curve was filed as active; the % refers to the signal ratio)
How it was run: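 In a 1536-well cell format, compounds were added 4 h after seeding GR-bla HeLa cells, together with dexamethasone at 5 nM final; reporter activity was measured by FRET-substrate fluorescence following 18 h at 37 C.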

[20] = qHTS assay for small molecule disruptors of the mitochondrial membrane potential (AID 720635)
How it was run: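 Mitochondrial membrane potential tracked with Mito-MPS dye, red aggregates (ex 540/em 590 nm) against green monomers (ex 490/em 535 nm). Compound treatment 1 hr at 37C, dye 30 min in HepG2.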

Measured: Potency

OCC(CO)(CO)COCC(CO)(CO)CO
not listed: [18] | [19] | [20]
inactive: all other assays above

OCc1ccccn1
not listed: [20]
inactive: all other assays above

NCCN1CCNC1=O
not listed: [20]
inactive: all other assays above

NC1CCN(c2cccc(Cl)n2)CC1
not listed: [20]
inactive: all other assays above

CCCCCCCCCCCCCCCCCC(=O)OCCCCCCCCCCCCCC(C)C
not listed: [17] | [20]
inactive: all other assays above

Nc1cc(C(Cl)=C(Cl)Cl)c(S(N)(=O)=O)cc1S(N)(=O)=O
not listed: [5] | [17]
inactive: all other assays above

CCC(C(=O)NC(N)=O)c1ccccc1 (stereo not drawn)
not listed: [8] | [20]
inactive: all other assays above
